# From PubChem BioAssay
# IMPase inh – membrane-permeable compound that blocks inositol monophosphatase. 120,000 tested, under 10 active. inhibition (IP1 accumulation), % at 46.1 µM. CHO-M1 cells, IP1 accumulation, HTRF TR-FRET ratio. P97697; active = well fitted curve in the direction sought with a large enough effect in the signal ratio, not every such curve was filed as active; inconclusive = small, poorly fitted or top-dose-only effect, or a change in a side signal; inactive = no such curve, though single readings can be large or run the other way; the % refers to the signal ratio;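 also: cells stimulated with carbachol in lithium chloride buffer; plate controls were DMSO basal wells for no effect and reference inhibitor wells for full effect; higher means more IMPase inhibition seen as more IP1 and lower FRET ratio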
# Target sequence (P97697 whole entry, looked up): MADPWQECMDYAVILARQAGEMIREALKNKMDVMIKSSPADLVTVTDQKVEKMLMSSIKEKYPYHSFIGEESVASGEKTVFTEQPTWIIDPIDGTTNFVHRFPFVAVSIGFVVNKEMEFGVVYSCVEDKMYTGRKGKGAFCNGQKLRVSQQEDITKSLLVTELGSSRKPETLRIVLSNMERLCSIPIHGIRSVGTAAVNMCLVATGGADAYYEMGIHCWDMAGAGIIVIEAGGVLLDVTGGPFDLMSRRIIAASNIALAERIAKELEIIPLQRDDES
#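 Cellular IMPase inhibition is scored as a rise in cytosolic IP1, detected by competitive TR-FRET between d2-labelled IP1 and a europium anti-IP1 antibody. M1-expressing CHO cells were stimulated with carbachol for 30 min at 37C, with lithium (50 mM LiCl) present in the buffer.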
# ALDH1A1 block – ALDH1A1 (human) enzyme inhibition; P00352; Purified ALDH1A1, NADH fluorescence, propionaldehyde substrate; Potency, µM (titrated, usually from 75.3 µM), inactives show at the highest dose activity, negative = inhibition, hits mostly inhibitors; hit rate 7.3% among 220,000;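 also: potency is read from the fitted curve at half-maximal effect; plate controls were no enzyme wells and a reference inhibitor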
# Lamin A splicing – LMNA splicing modulation. hit rate 0.01% among 200,000. AID 1487. Potency, µM (series often up to 46.1 µM), inactives show at the top dose ratio change, negative = inhibition, most hits filed as inhibitors. HeLa LMNA splicing GFP/RFP minigene ratio, 48 h; active = well fitted inhibition curve with a large enough effect in the signal ratio, with a control signal flat, not every such curve was filed as active; inconclusive = small, poorly fitted or top-dose-only effect, or effect the other way, or a change in a side signal; the % refers to the signal ratio; also: potency is read from the fitted curve at half-maximal effect
#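 S3 HeLa cells stably expressing lamin A-EGFP splicing minigene plus DsRed2, 600 cells/well, 48 h compound exposure at 37C. Laser-scanning cytometry; analysed as GFP (500-530 nm)/RFP (575-640 nm) total intensity ratio; 0.5% DMSO vehicle.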
# HPGD block – HPGD (human) dehydrogenase inhibition; hit rate 4.3% among 150,000; purified HPGD, NADH fluorescence kinetic, PGE2 substrate; P15428; Potency, µM, without a hit: at the top dose activity change, negative = inhibition, hits mostly inhibitors; also: potency is read from the fitted curve at half-maximal effect
# Target sequence (P15428 whole entry, looked up): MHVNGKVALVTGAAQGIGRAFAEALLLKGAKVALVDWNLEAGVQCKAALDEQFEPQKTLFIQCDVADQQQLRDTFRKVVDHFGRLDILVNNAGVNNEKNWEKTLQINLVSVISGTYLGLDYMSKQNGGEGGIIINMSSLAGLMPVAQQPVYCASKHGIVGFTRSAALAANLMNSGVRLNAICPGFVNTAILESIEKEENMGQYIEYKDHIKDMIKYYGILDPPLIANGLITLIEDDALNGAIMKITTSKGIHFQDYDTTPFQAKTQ
#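 20 nM HPGD preincubated 15 min at room temperature with compound in 50 mM Tris-HCl pH 8, 0.01% Tween 20. Started with 1 mM NAD+ and 30 uM prostaglandin E2; NADH fluorescence (360/450 nm) read 5 times over 30-s intervals, last minus first.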
# Luc counter – counter-screen: inhibitors of Kinase-Glo firefly luciferase; Q27757; Kinase-Glo luciferase, ATP luminescence, 8 min; Potency, µM (series often up to 38.3 µM), for the others: at the highest dose activity change, negative = inhibition, hits mostly inhibitors; hit rate 0.28% among 200,000; active = well fitted inhibition curve with a large enough effect; inconclusive = small, poorly fitted or top-dose-only effect; also: potency is read from the fitted curve at half-maximal effect; nearly all actives have a fitted effect of over 60% in size
#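 Inhibition of Kinase-Glo luciferase light generation was assessed at 10 uM ATP in pH 7.2 imidazole buffer, with luminescence measured after eight minutes at ambient temperature.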
# PNC assembly inh – inhibitors of perinucleolar compartment assembly. hit rate 3.1% among 140,000. PC3M PTB-GFP, PNC prevalence imaging, 16 h; hits give low values. AID 2417. activity change (PNC), negative = inhibition, % at 10 µM;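 active = readout at or below -70, meaning at least 70% loss of cells showing the perinucleolar compartment, a nuclear body marking cancer cells; inconclusive = readout between -30 and a set limit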;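 also: plate controls were DMSO wells for no effect and camptothecin positive control wells for full effect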
#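 Read-out is percentage of cells bearing a perinucleolar compartment, from automated 20x imaging of fixed, Hoechst-stained PC3M PTB-GFP cells. Cells were seeded 4 h, then exposed 16 h to compound (23 nl of library stock) in duplicate plates.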
# * = called active by the depositor; u = inconclusive; x = no result shown; [ ] = another dose, or the depositor's remark. Only some compounds are listed: those with a hit (about 10% of all), similar ones and a draw of the others. Unless noted, calls follow the shape of the dose curve; as a rule, active = well fitted inhibition curve with a large enough effect (not every such curve was filed as active); inconclusive = small, poorly fitted or top-dose-only effect, or another doubt; inactive = no such curve, though single readings can be large or run the other way. Unless noted, % is scaled to controls: 0 for no effect and ±100 for the full control effect.
SMILES,IMPase inh,ALDH1A1 block,Lamin A splicing,HPGD block,Luc counter,PNC assembly inh
O=C(Cn1nc(Cl)nc1Cl)c1cc2ccccc2oc1=O,6.5,u,8.5%,u,-3.0%,u
Cc1ccc(/C(C#N)=C\c2ccc(N3CCOCC3)o2)cc1,4.4,10µM*,u,u,-0.7%,-25.9
CCNC(=S)NS(=O)(=O)c1ccc(C)cc1,-7.0,u,-11.1%,x,x,-84.9*
O=S(=O)(Nc1ccc2c(c1)OCCO2)c1ccc2oc3ccccc3c2c1,9.2,u,u,28.2µM*,2.0%,38.2
O=C1/C(=C\c2ccco2)SC(=S)N1C1CCS(=O)(=O)C1 (stereo not given),x,22.4µM*,x,x,x,x
CCOc1ccc(NCC(=O)c2ccc(C)cc2)cc1,x,3.16µM*,2.4%[46 µM],x,-1.8%,x
CN(Cc1ccco1)c1nc(-c2ccccc2Cl)nc2ccccc12,x,-14.6%,u,-7.8%,0.0%,x
Cc1ccc(-n2nnnc2C(Cl)(Cl)c2nnnn2-c2ccc(C)cc2)cc1,11.2,1.26µM*,-6.5%,3.55µM*,-1.7%,2.4
NC(CSS(=O)(=O)O)=N[C@@H]1C[C@H]2CC[C@@H]1C2,x,2.5%[13.5 µM],x,-7.6%,-3.7%[7.66 µM],x
CSc1ccc(/C=C/C(=O)c2ccc(O)cc2)cc1,-1.2,17.8µM*,u,-27.7%,-18.1%,68.6
O=C(CSc1n[nH]c(-c2ccccc2)n1)Nc1ccc(Br)cn1,-2.0,-1.3%,-13.9%,12.6µM*,1.8%,33.1
Cc1cc(C)c2cc(CN(CC3CCCO3)C(=S)NCc3ccco3)c(=O)[nH]c2c1 (stereo not given),x,15.8µM*,u,x,-5.4%,x
CC1(C)OC2CC3C4CC(F)C5=CC(=O)CC[C@@]5(C)C4C(O)C[C@@]3(C)[C@]2(C(=O)CO)O1 (stereo not given in full),x,8.2%,x,-2.6%,-4.5%,x
Cc1ccccc1C(=O)NCCCc1ccccc1,x,-7.7%,4.9%,14.1µM*,-0.2%,38.9
O=C(O)CCc1nc(-c2ccccc2-n2cccc2)no1,x,u,x,u,-5.6%[7.66 µM],x
COc1ccc(C(=O)NCc2cn3c(C)csc3n2)cc1OC,1.2,10.9%,-7.7%,-10.0%,-0.4%,-100.0*
O=[N+]([O-])c1ccc(N2CCCCCC2)c([N+](=O)[O-])c1,9.4,-21.2%,-0.7%,-13.7%,-1.4%,-5.1
CCC(OC(=O)c1nsc(Cl)c1Cl)C(=O)NCc1ccco1 (stereo not given),-7.0,u,6.5%,10µM*,-1.8%,-16.4
CCCC1CC(C(=O)N[C@H](C(C)O)C2OC(SC)[C@@H](O)C(O)C2O)N(C)C1 (stereo not given in full),x,-10.9%,x,-7.7%,-4.6%,x
CC(=O)NC(CC(C)C)C(=O)NC(=O)NCc1ccccc1 (stereo not given),4.8,5.01µM*,14.7%,-1.0%,-1.3%,15.8
CCOc1ccc2nc(SCC(=O)Nc3ccc4c(c3)OCO4)sc2c1,x,8.4%,u,-10.8%,-0.1%,-14.7
CN(C)S(=O)(=O)c1cccc(NC(=S)NCCc2ccccn2)c1,x,-11.2%,7.4%[46 µM],x,0.4%,x
COC(=O)c1c(C)[nH]c(O)c1C=Nc1ccc(C(C)C)cc1,-5.2,u,1.9%,25.1µM*,-5.4%,47.0
Cn1cc(CNC(=O)C23CC4CC(CC(C4)C2)C3)cn1,3.5,5.01µM*,-6.3%,-13.9%,-2.2%,-29.4
CCN(CC)C(=O)COc1ccc(-c2nnc(Nc3ccc(OC)c(C(=O)NC)c3)c3ccccc23)cc1,17.7,25.1µM*,x,x,x,x
SMILES,IMPase inh,ALDH1A1 block,Lamin A splicing,HPGD block,Luc counter,PNC assembly inh
CCOC(=O)C1=NN(c2ccc([N+](=O)[O-])cc2)CC1C(=O)OC (stereo not given),3.3,1.12µM*,-6.3%,-10.9%,0.6%,-17.5
CN(C)c1ccc(CC(=O)c2nc3ccccc3s2)cc1,x,7.08µM*,1.7%,-7.9%,-1.9%,-27.4
CN(c1ccc(OCC(=O)OCC(=O)Nc2c(F)c(F)c(F)c(F)c2F)cc1)S(=O)(=O)c1ccc(F)cc1,x,7.3%,1.3%,-2.0%,-1.6%,-106.9*
COc1ccc(-c2noc(CSc3nnc(Cc4ccccc4)n3-c3cccc(C)c3)n2)cc1OC,12.0,12.6µM*,-3.6%,-13.7%,0.9%,u
Cc1ccc(CCNC(=O)c2c3c(nc4ccccc24)C(=O)N(C2CCCCC2)C3)cc1,x,x,-7.0%[46 µM],x,x,x
CCOC(=O)c1cc(-c2csc(-c3cccc(Cl)c3)n2)on1,x,-1.5%,x,x,x,x
COC(=O)/C(Cc1cc(Br)c(OC)c(Br)c1O)=N/O,x,-6.6%,x,-8.8%,-0.5%,x
